# Values joined by “and” are separate entries in the source; they are usually repeats but may differ in a detail not shown here. Equal values may be shown once. The panel holds about 83,000 compounds, 20% with a hit somewhere; the sample as a whole holds those more often.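 Treatment: one concentration, 48 hours, 96-well format. Scoring: percent growth, with anything below 10 considered active.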 Active and inactive are the calls of the source.
# How the values were obtained:
# Assay in all cases: NCI-60 one-dose screen, 48 h (100 = growth as untreated, 0 = no growth, -100 = all killed)
# SR leukemia = system: SR leukemia
# RPMI-8226 leukemia = system: RPMI-8226 leukemia
# OVCAR-8 ovarian = system: OVCAR-8 ovarian
# OVCAR-5 ovarian = system: OVCAR-5 ovarian
# OVCAR-4 ovarian = system: OVCAR-4 ovarian
# SK-OV-3 ovarian = system: SK-OV-3 ovarian
# IGROV1 ovarian = system: IGROV1 ovarian
# OVCAR-3 ovarian = system: OVCAR-3 ovarian
# HS 578T breast = system: HS 578T breast
# NCI/ADR-RES ovarian = system: NCI/ADR-RES ovarian
compound,measurement,setting,value
CC(C)(C)CC(C)(C)c1ccc(OCCO)cc1,growth,SR leukemia; 10 µM unless noted,85.5% (inactive)
same,growth,RPMI-8226 leukemia; 10 µM,124% (inactive)
same,growth,OVCAR-8 ovarian; 10 µM,108% (inactive)
same,growth,OVCAR-5 ovarian; 10 µM,111% (inactive)
same,growth,OVCAR-4 ovarian; 10 µM,124% (inactive)
same,growth,SK-OV-3 ovarian; 10 µM,116% (inactive)
same,growth,IGROV1 ovarian; 10 µM,108% (inactive)
same,growth,OVCAR-3 ovarian; 10 µM,116% (inactive)
same,growth,HS 578T breast; 10 µM,94.6% (inactive)
same,growth,NCI/ADR-RES ovarian; 10 µM,105% (inactive)
Nc1c2ccccc2nc2ccccc12,growth,SR leukemia; 10 µM unless noted,0.28% (active) and 18.5% (inactive) and 24.2% (inactive)
same,growth,RPMI-8226 leukemia; 10 µM,43.6% (inactive) and -28.8% (active) and 43.7% (inactive)
same,growth,OVCAR-8 ovarian; 10 µM,-30.4% (active) and 38.1% (inactive) and 29.2% (inactive)
same,growth,OVCAR-5 ovarian; 10 µM,78.4% (inactive) and 55.4% (inactive)
same,growth,OVCAR-4 ovarian; 10 µM,4.83% (active) and 33.8% (inactive) and 56.2% (inactive)
same,growth,SK-OV-3 ovarian; 10 µM,18.9% (inactive) and 40% (inactive) and 34.1% (inactive)
same,growth,IGROV1 ovarian; 10 µM,13.6% (inactive) and -40.3% (active) and 32.2% (inactive)
same,growth,OVCAR-3 ovarian; 10 µM,3.88% (active) and 52.9% (inactive)
same,growth,HS 578T breast; 10 µM,44.9% (inactive) and 27.5% (inactive) and 82.2% (inactive)
same,growth,NCI/ADR-RES ovarian; 10 µM,7.27% (active) and 43.1% (inactive) and 37% (inactive)
OCC1OC(n2cnc3c(=S)nc[nH]c32)C(O)C1O (configuration not stated),growth,SR leukemia; 10 µM unless noted,112% (inactive) and 37.9% (inactive)
same,growth,RPMI-8226 leukemia; 10 µM,108% (inactive) and 31.6% (inactive)
same,growth,OVCAR-8 ovarian; 10 µM,47.3% (inactive)
same,growth,OVCAR-5 ovarian; 10 µM,57% (inactive) and 85.1% (inactive)
same,growth,OVCAR-4 ovarian; 10 µM,91.5% (inactive) and 46.9% (inactive)
same,growth,SK-OV-3 ovarian; 10 µM,113% (inactive)
same,growth,IGROV1 ovarian; 10 µM,85.4% (inactive)
same,growth,OVCAR-3 ovarian; 10 µM,113% (inactive) and 47% (inactive)
same,growth,HS 578T breast; 10 µM,89.5% (inactive) and 62.7% (inactive)
same,growth,NCI/ADR-RES ovarian; 10 µM,102% (inactive) and 46.5% (inactive)
COc1cccc2c1C(=O)c1c(O)c3c(c(O)c1C2=O)C[C@@](O)(C(=O)CO)C[C@@H]3OC1CC(N)C(O)C(C)O1 (some centres not stated),growth,SR leukemia; 0.0025 µM,81.5% (inactive)
same,growth,SR leukemia; 2.5 µM,-29.1% (active)
same,growth,SR leukemia; 10 µM,-0.536% (active)
same,growth,RPMI-8226 leukemia; 0.0025 µM,101% (inactive)
same,growth,RPMI-8226 leukemia; 1 µM,-15.7% (active)
same,growth,RPMI-8226 leukemia; 2.5 µM,62.7% (inactive)
same,growth,RPMI-8226 leukemia; 10 µM,-17.4% (active)
same,growth,OVCAR-8 ovarian; 0.0025 µM,99.5% (inactive)
same,growth,OVCAR-8 ovarian; 1 µM,36.6% (inactive)
same,growth,OVCAR-8 ovarian; 2.5 µM,45% (inactive)
same,growth,OVCAR-5 ovarian; 0.0025 µM,102% (inactive)
same,growth,OVCAR-5 ovarian; 1 µM,84.4% (inactive)
same,growth,OVCAR-5 ovarian; 2.5 µM,120% (inactive)
same,growth,OVCAR-5 ovarian; 10 µM,-59.3% (active)
same,growth,OVCAR-4 ovarian; 0.0025 µM,114% (inactive)
same,growth,OVCAR-4 ovarian; 1 µM,68% (inactive)
same,growth,OVCAR-4 ovarian; 2.5 µM,67.6% (inactive)
same,growth,OVCAR-4 ovarian; 10 µM,14.1% (inactive)
same,growth,SK-OV-3 ovarian; 0.0025 µM,95.6% (inactive)
same,growth,SK-OV-3 ovarian; 1 µM,28.4% (inactive)
same,growth,SK-OV-3 ovarian; 2.5 µM,43.4% (inactive)
same,growth,SK-OV-3 ovarian; 10 µM,13.8% (inactive)
same,growth,IGROV1 ovarian; 0.0025 µM,85.7% (inactive)
same,growth,IGROV1 ovarian; 1 µM,19.9% (inactive)
same,growth,IGROV1 ovarian; 2.5 µM,50% (inactive)
same,growth,IGROV1 ovarian; 10 µM,-7.77% (active)
same,growth,OVCAR-3 ovarian; 0.0025 µM,105% (inactive)
same,growth,OVCAR-3 ovarian; 1 µM,81.8% (inactive)
same,growth,OVCAR-3 ovarian; 10 µM,10.2% (inactive)
same,growth,HS 578T breast; 0.0025 µM,97.9% (inactive)
same,growth,HS 578T breast; 1 µM,70.8% (inactive)
same,growth,HS 578T breast; 2.5 µM,50% (inactive)
same,growth,HS 578T breast; 10 µM,-68.2% (active)
same,growth,NCI/ADR-RES ovarian; 0.0025 µM,103% (inactive)
same,growth,NCI/ADR-RES ovarian; 1 µM,104% (inactive)
same,growth,NCI/ADR-RES ovarian; 2.5 µM,99% (inactive)
same,growth,NCI/ADR-RES ovarian; 10 µM,4.94% (active)
NNc1ccc2ccccc2c1,growth,SR leukemia; 10 µM unless noted,82.3% (inactive) and 94.9% (inactive)
same,growth,RPMI-8226 leukemia; 10 µM,92.8% (inactive) and 97.2% (inactive)
same,growth,OVCAR-8 ovarian; 10 µM,97.8% (inactive) and 96.2% (inactive)
same,growth,OVCAR-5 ovarian; 10 µM,92.3% (inactive) and 93% (inactive)
same,growth,OVCAR-4 ovarian; 10 µM,89.9% (inactive) and 88.2% (inactive)
same,growth,SK-OV-3 ovarian; 10 µM,76.3% (inactive) and 91.1% (inactive)
same,growth,IGROV1 ovarian; 10 µM,83% (inactive) and 103% (inactive)
same,growth,OVCAR-3 ovarian; 10 µM,92.1% (inactive) and 99.6% (inactive)
same,growth,HS 578T breast; 10 µM,96.1% (inactive) and 98.9% (inactive)
same,growth,NCI/ADR-RES ovarian; 10 µM,97.1% (inactive) and 101% (inactive)
O=[N+]([O-])C1=C(c2ccccc2)SC=C(c2ccccc2)S1,growth,SR leukemia; 10 µM unless noted,6.09% (active)
same,growth,RPMI-8226 leukemia; 10 µM,48.6% (inactive)
same,growth,OVCAR-8 ovarian; 10 µM,71.4% (inactive)
same,growth,OVCAR-5 ovarian; 10 µM,113% (inactive)
same,growth,OVCAR-4 ovarian; 10 µM,87.4% (inactive)
same,growth,SK-OV-3 ovarian; 10 µM,79.4% (inactive)
same,growth,IGROV1 ovarian; 10 µM,76.3% (inactive)
same,growth,OVCAR-3 ovarian; 10 µM,73.6% (inactive)
same,growth,HS 578T breast; 10 µM,85.7% (inactive)
same,growth,NCI/ADR-RES ovarian; 10 µM,78.1% (inactive)
NC1=C(Cl)C(=O)c2ccccc2C1=O,growth,SR leukemia; 10 µM unless noted,46.4% (inactive)
same,growth,RPMI-8226 leukemia; 10 µM,55.7% (inactive)
same,growth,OVCAR-8 ovarian; 10 µM,74.4% (inactive)
same,growth,OVCAR-5 ovarian; 10 µM,111% (inactive)
same,growth,OVCAR-4 ovarian; 10 µM,72.3% (inactive)
same,growth,SK-OV-3 ovarian; 10 µM,108% (inactive)
same,growth,IGROV1 ovarian; 10 µM,67.7% (inactive)
same,growth,OVCAR-3 ovarian; 10 µM,12.3% (inactive)
same,growth,HS 578T breast; 10 µM,14.5% (inactive)
same,growth,NCI/ADR-RES ovarian; 10 µM,80.4% (inactive)
